Data as given in the supplement of paper PMC3334620.
Over roughly 33,000 sequences, “E-score (-0.5 to 0.5)” has its median near -0.054; the highest 2% begin near 0.39. The sample as a whole holds a higher share of the highest values than the screen did.

Each sequence was assayed against Ylr278c (UniProt Q05854) (assay: PBM E-score (8-mer binding enrichment) (E-score (-0.5 to 0.5)); higher = stronger / more preferred TF binding). Conditions: protein concentration: 200 nM; construct: GST-DNA-binding domain.
Experimental: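 Universal 'all 10-mer' protein binding microarrays (Agilent AMADID 015681) probed with GST-tagged S. cerevisiae TFs (full-length or DBD) made by in vitro transcription/translation (PURExpress), about 100-200 nM. Bound TF was detected with fluorescent anti-GST. Each ungapped 8-mer (which stands for itself and its reverse complement) is scored by the PBM enrichment score (E-score), a modified Wilcoxon-Mann-Whitney statistic from -0.5 to +0.5, computed with the Universal PBM Analysis Suite. Scale: above 0.35 generally sequence-specific binding.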

UniProt Q05854, sequence (Q05854 whole entry, the tested form may be a part): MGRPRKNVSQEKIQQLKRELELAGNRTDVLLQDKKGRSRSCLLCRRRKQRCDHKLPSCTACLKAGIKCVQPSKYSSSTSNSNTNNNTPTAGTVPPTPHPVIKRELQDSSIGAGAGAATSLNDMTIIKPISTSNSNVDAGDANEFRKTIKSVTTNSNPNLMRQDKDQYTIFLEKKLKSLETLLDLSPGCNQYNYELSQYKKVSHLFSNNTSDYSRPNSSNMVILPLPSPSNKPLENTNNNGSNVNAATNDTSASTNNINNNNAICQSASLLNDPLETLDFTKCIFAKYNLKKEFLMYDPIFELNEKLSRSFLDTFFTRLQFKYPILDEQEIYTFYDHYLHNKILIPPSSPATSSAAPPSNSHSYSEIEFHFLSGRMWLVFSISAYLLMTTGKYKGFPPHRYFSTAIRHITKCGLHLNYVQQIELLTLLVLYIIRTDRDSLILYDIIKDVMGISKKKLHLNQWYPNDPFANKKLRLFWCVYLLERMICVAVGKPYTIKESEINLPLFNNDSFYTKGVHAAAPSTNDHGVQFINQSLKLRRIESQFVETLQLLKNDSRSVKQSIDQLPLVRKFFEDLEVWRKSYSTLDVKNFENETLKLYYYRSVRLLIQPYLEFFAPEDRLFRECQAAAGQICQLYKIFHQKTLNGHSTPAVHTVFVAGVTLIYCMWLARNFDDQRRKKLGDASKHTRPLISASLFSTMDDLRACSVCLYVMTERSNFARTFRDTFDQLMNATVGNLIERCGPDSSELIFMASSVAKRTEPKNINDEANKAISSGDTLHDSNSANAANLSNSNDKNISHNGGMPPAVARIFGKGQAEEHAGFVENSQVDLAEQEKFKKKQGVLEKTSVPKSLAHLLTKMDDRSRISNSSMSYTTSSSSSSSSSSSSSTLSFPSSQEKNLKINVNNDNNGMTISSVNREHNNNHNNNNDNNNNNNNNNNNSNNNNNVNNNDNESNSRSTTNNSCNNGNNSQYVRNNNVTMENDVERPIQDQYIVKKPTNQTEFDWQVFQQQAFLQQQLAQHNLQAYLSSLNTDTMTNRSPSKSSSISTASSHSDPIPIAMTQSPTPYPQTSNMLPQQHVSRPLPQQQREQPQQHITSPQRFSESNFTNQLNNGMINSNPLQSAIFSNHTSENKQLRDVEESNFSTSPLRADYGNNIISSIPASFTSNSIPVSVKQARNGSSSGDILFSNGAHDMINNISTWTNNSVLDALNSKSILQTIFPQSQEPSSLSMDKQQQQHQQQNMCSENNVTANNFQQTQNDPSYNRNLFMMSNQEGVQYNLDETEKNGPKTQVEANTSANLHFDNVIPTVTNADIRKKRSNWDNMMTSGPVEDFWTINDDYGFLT

Sequence | PBM E-score
AATCCGAG | 0.288
AGCCGCCG | 0.313
CGGCTGGA | 0.0769
ATTTCCGA | 0.446
AACCCCGA | 0.431
AAGGAGAC | -0.214
GTCCGGTA | 0.366
CCTAGCAG | -0.268
CAGAGTAG | -0.16
ATTTCGTA | -0.062
CATTGGCA | -0.208
AAGGAGTA | -0.0326
TCCGGGAA | 0.419
GCCGGATA | 0.4
CACACCGG | 0.283
GTGCTAGA | -0.277
ACCCGGGC | 0.273
GCGGCGAA | 0.378
GACTATGA | -0.11
CATATGGC | -0.0951
ACCGCGAC | 0.0815
CTCGGAGC | 0.431
CGGATATC | 0.366
GCGGTGTA | 0.132
GCTCGGAA | 0.338

Sequence | PBM E-score
ATCCGGTC | 0.346
TCACCGAA | 0.178
CCCACCGA | 0.00192
AAACCCGA | 0.384
ACTGTTGC | 0.0649
ACCTCGCT | -0.0554
GCGGAGTA | 0.449
ACGTTCCG | 0.289
GGCTCCGA | 0.393
AGGCTTAA | -0.00203
CTACGGAC | 0.261
TACGGAGA | 0.386
AATCCGCG | 0.323
GACAATTA | 0.0117
ACTAATGC | 0.126
GTCCGTGA | 0.278
CTGTCGAA | -0.289
AAGTCCTC | 0.122
AGGAGACC | -0.145
CACTCCGA | 0.454
CGACTGAG | -0.181
GGAGCTCC | 0.348
CCTCGGAC | 0.374
GCCCGAAC | 0.215
TCAGAGCA | -0.282

Sequence | PBM E-score
TTCGGAAA | 0.419
ATTGGCAC | -0.247
CGGAGGAC | 0.423
ACTCCGTG | 0.449
GCGGAGAA | 0.436
TTACGGAA | 0.283
CCTCCGAG | 0.426
CCCTCTAG | -0.311
CCTCTACA | -0.252
ACCTCATA | -0.101
ATTCCGTA | 0.33
ATCCGGAC | 0.424
AACGGACT | 0.328
TGCCGGCA | 0.347
TATGTAAA | 0.0517
ATCGGTGG | 0.13
AAGCGCAA | 0.0312
CCATCGGC | 0.282
GGCTCCCA | -0.145
TATCCGAA | 0.371
AAAGAAGA | -0.0104
ACCTCTCA | 0.0413
AACGGAGG | 0.3
ACCTCTGC | -0.209
ATCAGAGA | -0.213

Sequence | PBM E-score
AAATCTGT | -0.0526
AGACTTCG | -0.137
AGTCCCCC | -0.261
AATCCCGA | 0.42
CCGCGGCG | 0.364
ATCCCCGA | 0.379
CCCGGGCG | 0.291
ACCCGGAT | 0.238
GATTCCGC | 0.355
CCCACTGA | -0.155
GTGGAGCA | -0.158
TATCGGAA | 0.413
GTGCTCCA | -0.118
AGAAATCG | 0.0562
GTTCGGAA | 0.403
CCGGGGAC | 0.242
CCGCTCCG | 0.444
CGGCCGAC | 0.309
ATGTCGGA | 0.397
GTCTCCTA | -0.166
CACCTCCA | 0.0316
CACTCCTC | 0.0388
GGTTGATA | -0.0138
ATGCTGGC | -0.147
GTCCGCAA | 0.334

Sequence | PBM E-score
ATTCGGAG | 0.422
ACACCGGT | 0.324
CGACTGCC | 0.0706
TAGTACGA | -0.0816
ACTCAATA | -0.101
AGGAGACA | -0.0751
ACCGGCGA | 0.379
CAGGAGGC | -0.0031
ACAGTCAT | -0.24
CCCGCCGG | 0.384
AATCCGAC | 0.402
ATCCGGAT | 0.452
CATCGGAA | 0.396
CATTCCGC | 0.32
CAGAGGAC | -0.187
CGTCCACC | -0.00012
CACCCCGA | 0.29
CTGAGCTC | 0.0823
CTGGCGGA | 0.183
ATCAGGAG | -0.02
CAGCTTCC | -0.0366
CGGCGGAA | 0.438
CCGAGACG | 0.134
TCCGGAAA | 0.456
AATTTCTC | 0.121

Sequence | PBM E-score
GGGCCGGA | 0.418
GCTAAATA | -0.231
CGGATTTC | 0.448
GGCTAGAA | 0.0303
GTCAGGAC | -0.266
GGTCGGAC | 0.355
GGAACCAC | 0.0576
ATCACGGA | 0.365
CGGACCGC | 0.392
AACCTCCT | -0.122
ACTCCGGC | 0.476
CCCGGACA | 0.405
CCTCTCCG | 0.333
AACTGGGG | 0.00524
AGAAGGAT | -0.269
GGGATTAA | 0.223
ACCGATAA | 0.269
CGGAGAGC | 0.389
AAGACGCA | -0.074
CGGAGAAG | 0.453
AGACGCAG | -0.164
ATGGAGAA | 0.148
ATGGGTTG | -0.114
CTCCGGCC | 0.455
GATCCGGA | 0.439

Sequence | PBM E-score
CCGGAGTA | 0.485
CGGACAAA | 0.425
AAACAACA | -0.119
ATACTTGA | -0.345
AGAACGGA | 0.256
ACTCGCAT | -0.0232
CTCGGAAC | 0.381
CGCAGGGC | 0.049
TATCGGGA | 0.288
ACGTCCGA | 0.346
ACCTCAAT | -0.178
TCTTATCA | 0.0183
CTCCGGTC | 0.455
ATCGCCAT | -0.0309
TCATCGAA | -0.174
AGGAGATC | 0.0493
GTGAGATA | 0.052
ATCCGCGA | 0.253
CCACTCCA | -0.0346
GATCGGAA | 0.408
AACTCCGG | 0.497
AATTTGGC | -0.131
AGTCCGTC | 0.381
ATATGATA | 0.0821
ACTTTGCT | -0.141

Sequence | PBM E-score
CAACGCCG | 0.318
ACCGGACT | 0.443
ACCCAGTC | -0.0927
AGTGCGTA | -0.0325
CCCCCCGA | 0.083
AGTCGGCG | 0.215
TGGAACAA | -0.206
AGCAGGAT | -0.079
AGGAGCAA | -0.0147
AAATCCGG | 0.474
TATCCGCA | 0.271
GTTCCGAA | 0.373
CCGCTGCA | 0.0719
GTACTAGA | -0.178
CGGAAGTC | 0.396
CAGCCGGG | 0.166
CCTCCAAA | -0.14
CGGGATTC | 0.392
AGGGGATG | -0.112
AGAACTCC | 0.276
GACTCCGA | 0.467
CCAGGCAC | -0.0214
TGGAGCCA | -0.194
ATACCTTG | -0.236
ACCCTTAT | -0.098

Sequence | PBM E-score
CAGAATCG | 0.00258
GACCCCGA | 0.336
CACGGACA | 0.317
AAAAGAGA | -0.223
GCGGAAAA | 0.379
ATGTTCCC | -0.0151
CTGGAGAC | -0.222
CGTCCGAA | 0.352
CGGTCCGC | 0.38
GCCAAACC | 0.119
CGGAGTAC | 0.462
CTCCGTTC | 0.394
ACTGCATC | -0.142
CTTAGTCA | -0.184
GCGGAATA | 0.396
CGAGTTAC | -0.00574
CTTCTAGA | -0.215
GAAGCGGC | 0.125
CAGTCCAA | -0.218
CCGATCCG | 0.424
GAGCGGAC | 0.321
TACTTTAA | -0.122
GATTCCCA | 0.0255
AAACTCCA | 0.176
CCGGCGGC | 0.407

Sequence | PBM E-score
AAACCAGC | 0.0107
ACTCCGAA | 0.484
CGATCGGA | 0.44
TGCCGGAA | 0.435
TACTGCTA | -0.151
GGGAAATA | 0.0851
ACGCCGGC | 0.421
TACTCCGA | 0.479
GCAGAGCC | -0.128
ACATCAGC | -0.0321
ACGGATTA | 0.205
CATTTGGG | -0.0571
ACCCAAGT | -0.215
CTTACAGA | -0.0798
CGTCGGAG | 0.441
ATTGAACG | -0.114
GGTCTCTA | -0.21
ATTCCCGA | 0.338
CCGTCGGC | 0.366
ACTCCCAT | -0.16
CGGACATC | 0.421
ATCCGCAC | 0.299
GATCCGAA | 0.33
GCTTGGCA | -0.34
AGGATCCC | 0.113

Sequence | PBM E-score
GACCGGCA | 0.258
ATCGCTTG | -0.321
AGGACCCG | 0.158
AGGATTTC | 0.0497
AGACCGAT | 0.163
CACGGATA | 0.196
CGAAGCGC | 0.197
AAGCAAAT | -0.19
CCGGAGCC | 0.422
CACTTCAC | -0.0647
AGCCCTTA | -0.232
GCCGAAAA | 0.359
AGGTCCGA | 0.404
TATTGAAA | 0.0175
TCCCTCAA | -0.106
ATCGGATC | 0.33
AGGAGGCC | -0.164
GACCGGGA | 0.359
ATCGGCGA | 0.327
AAGAAAGA | -0.0469
CGGCGTTC | 0.378
ATTCCGCG | 0.439
CAGACTGG | -0.271
CATTGAGA | -0.119
ACTTTTCC | 0.278

Sequence | PBM E-score
ATAGTGAT | -0.203
AAGTCGAG | -0.374
ATACCGGC | 0.354
CAGCGGAA | 0.359
CATCCCCC | -0.0212
ATTCCGCC | 0.418
GAAACTCC | 0.399
ATCTTGAC | -0.292
CAACCCGG | 0.229
AAGGGTCC | 0.216
ATTCCTGG | -0.0751
GACAGTCC | 0.0326
AAAGCAGC | -0.0496
ACGGAAGA | 0.169
GATCTGGC | 0.0483
ATACCTTC | 0.0292
GGACCGCA | 0.238
AATGCATT | -0.0548
AGACGGAA | 0.238
AGGGGTTA | -0.171
GAGTCGCC | 0.0773
CACCGACC | 0.192
GTTTCGCA | -0.0936
AGGAGAGC | -0.275
AATCGGGC | 0.0936

Sequence | PBM E-score
CCTGACTA | -0.0923
GTGGGAAC | -0.189
GGGATCCC | 0.325
ATAGGACA | -0.311
ACTCCGTA | 0.443
ACTCCGCC | 0.475
CGCCATAG | -0.135
GGGAATAC | 0.176
CAGAATAG | -0.179
AGTCCGGC | 0.44
CCAGCTCG | -0.106
GCCGCGCA | 0.21
ATATGCTA | -0.0729
ATCGTGAA | 0.00733
CGCTTCTC | 0.168
ACTAGAAT | -0.0455
AATCGGCA | 0.304
CAGAGAGC | -0.184
ACTAACGC | 0.0051
CCTCCCTC | 0.0572
CGTTCGGC | 0.235
GAACCGTA | -0.0428
TCCCTTAA | -0.263
ACATTGCA | -0.0533
AACGGTCT | -0.0855

Sequence | PBM E-score
ATTCCGGC | 0.463
CCACAATC | 0.0776
ACGCCGTA | 0.0546
ACATCCGG | 0.444
GGCCGACA | 0.248
AACACAAT | -0.152
GTCGGGCA | 0.0838
ATCTGTGC | -0.167
TGATCTAA | -0.15
CAATCATG | -0.214
ACTCCTTA | -0.0802
CTCCGGGC | 0.448
AGACCCAC | -0.00095
ACCTAACC | 0.0688
GCTGTCTA | -0.154
CTTCCGGC | 0.371
AATGTCCG | 0.458
CGACCTAG | 0.02
ACTGCCCT | -0.112
